High-throughput results deposited in PubChem by National Center for Advancing Translational Sciences (NCATS).
A549 tox: Nrf2 qHTS screen for inhibitors: counterscreen for cytotoxicity | A549 ARE-Fluc cells, CellTiter-Fluor viability, 18-24 h | Potency, µM (top dose mostly 46 µM), for inactives: at the top dose activity change, negative = cytotoxicity, usual class: inhibitors | actives 0.16% (n = 390,000) | AID 504648, 2011; note: % is set by controls: 0 for no effect and ±100 for the full control effect
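A549 ARE_Fluc cells in 5% FBS OPTI-MEM were exposed to compounds in concentration-response for 18-24 h at 37 deg C. Viability was read by CellTiter-Fluor fluorescence (Ex 405/Em 525) after 30 min, before the luciferase read.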
Nrf2 inh: Nrf2 qHTS screen for inhibitors; actives 2.1% (n = 360,000); AID 504444, 2011; Potency, µM (top dose mostly 46 µM), inactives show top-dose activity change, negative = inhibition, usual class: inhibitors; A549 ARE-Fluc reporter, luciferase luminescence, 18-24 h; note: % is set by controls: 0 for no effect and ±100 for the full control effect; nearly all actives have a fitted effect of over 60% in size
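Nrf2 function is reported as luminescence of an ARE-controlled luciferase in A549 cells. Compounds were tested at several concentrations, and a CellTiter-Fluor read on the same wells flagged cytotoxicity.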
ELG1 DNA repair: qHTS screen for small molecules that inhibit ELG1-dependent DNA repair in human embryonic kidney (HEK293T) cells expressing luciferase-tagged ELG1; HEK293T ELG1-luciferase reporter, luminescence, 16 h; DNA damage induced by 5-fluorouridine; Potency, µM (doses to about 46.1 µM), inactives show top-dose activity change, negative = inhibition, hits mostly inhibitors; actives 2.3% (n = 330,000); note: % is set by controls: 0 for no effect and ±100 for the full control effect; nearly all actives have a fitted effect of over 55% in size
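Luminescence from the luciferase reporter, measured 30 min after ONE-Glo reagent at room temperature, was the read-out. Beforehand, 2,000 cells per well were exposed for 16 hr at 37 °C to 5-fluorouridine together with compound or vehicle.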
Nrf2 ARE act: qHTS of Nrf2 Activators; Potency, µM (doses to about 46.1 µM), inactives show at the highest dose activation, usual class: activators; AREc32 ARE-luciferase reporter (MCF7-derived line), luminescence, 24 h; actives 0.31% (n = 410,000); AID 624171, 2012; note: % of control where 0% means no effect; nearly all actives have a fitted effect of over 65% in size
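Luminescent ARE reporter assay in AREc32_Fluc cells: overnight plating at 37 deg C, 24 hr compound incubation, Steady-Glo added, 30 min RT before reading.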
The depositor's hits bear a star; ? = inconclusive; . = no result given; [ ] = another dose, or the depositor's remark. Only some compounds are listed: those with a hit (about 3.7% of all), similar ones and a draw of the others. Calls come from the whole dose curve; as a rule, active = well fitted curve in the direction sought with a large enough effect; inconclusive = small, poorly fitted or top-dose-only effect, or another doubt; inactive = no such curve, though single readings can be large; an effect the other way counts as inactive or inconclusive. Potency is the fitted concentration of half-maximal effect.

SMILES	A549 tox	Nrf2 inh	ELG1 DNA repair	Nrf2 ARE act
Cc1nnc(SCCn2c(N3CCC(Cc4ccccc4)CC3)nc3c2c(=O)[nH]c(=O)n3C)s1	-26%	-24%	9.2µM*	2%
CCCn1nc(C(=O)Nc2ccc(S(=O)(=O)Nc3nccs3)cc2)c2ccccc2c1=O	-12%	?	-15%	0%
COc1cccc(NC(=O)/C(C#N)=C\c2cn(Cc3ccc(Cl)cc3)c3ccccc23)c1	-21%	?	.	0%
Cc1ccc(CNC(=O)[C@H](C)N2C(=O)N3CCc4c([nH]c5ccccc45)[C@@]3(C)C2=O)cc1	8%	-26%	?	0%
Cc1ccc(-n2c(Cl)c(Cl)nc(Cl)c2=O)cc1	?	?	6.5µM*	-2%
Oc1c(C(c2ccccc2)N2CCC(O)CC2)sc2nc(-c3ccco3)nn12 (stereo not drawn)	4%	.	.	-1%
COc1ccc(-c2nc(CSCC(=O)NC3CCN(Cc4ccccc4)CC3)c(C)o2)cc1OC	1%	4%	?	0%
Cc1nn(C(C)(C)C)c(OC(=O)C2CCCC2)c1S(=O)(=O)c1ccccc1	-17%	?	-13%	0%
O=C(NCCCc1cnc[nH]1)NCCCN(Cc1ccc(Cl)cc1)c1ccc(Br)cn1	15%	?	.	.
COCCn1c(C)cc(O)c(C(c2ccccc2)N2CCN(c3ccccc3)CC2)c1=O (stereo not drawn)	2%	.	.	-1%
CCOC(=O)C1=C(C)NC2=C(C(=O)c3ccccc32)C1c1ccc([N+](=O)[O-])o1 (stereo not drawn)	-15%	1%	?	14µM*
COc1ccc(/C=C2\Sc3ccc(C(=O)N4CCN(Cc5ccccc5)CC4)cc3N(C)C2=O)cc1OC	8%	-8%	23µM*	3%
COc1cc(/C=N/NC(=O)Cc2cccs2)c([N+](=O)[O-])cc1OC	0%	8%	?	-1%
CCOC(=O)Cc1csc(NC(=O)/C=C\c2ccccc2Cl)n1	-16%	26µM*	4%	?
Cc1ccc(N(CC(=O)Nc2ccccc2C(=O)NCc2ccco2)S(=O)(=O)c2ccccc2)cc1C	2%	-4%	?	6%
OC(C1=CC(=Cc2ccncc2)c2ccccc21)c1ccncc1 (stereo not drawn)	-21%	21µM*	.	?
CCCn1c(CCCNC(=O)c2ccccc2OC)nc2ccccc21	2%	-2%[9.27 µM]	.	-1%
O=c1c2cc(Cl)ccc2nc(-c2ccccc2)n1O	0%	4%	-27%	7%
COC(=O)N/N=C/c1cccc([N+](=O)[O-])c1	-9%	-16%	-11%	10%
CCCS(=O)(=O)N1CCCC(C(=O)Oc2ccc(C)c(C)c2)C1 (stereo not drawn)	1%	-3%	-5%	0%
Cc1ccc2c(Cl)cc(Cl)c(OCC(=O)Nc3cccc(S(=O)(=O)N(C)C)c3)c2n1	-1%	11%	-15%	3%
O=C1CCCN1c1ccc(S(=O)(=O)NCCc2ccc(Cl)cc2)cc1	9%	-17%	-20%	2%
O=C(Nc1ccccc1)c1ccc(NC2CCCCC2)c(S(=O)(=O)N2CCOCC2)c1	-6%	-16%	15µM*	-1%
CCOC(=O)c1c(NC(=O)C2=C(C)NC(=S)NC2c2ccc(CC)cc2)sc(C)c1C (stereo not drawn)	.	.	6.5µM*	.
c1ccc(-c2cc3c(-n4cccc4)ncnc3o2)cc1	-3%	16%	1%	3.2µM*
SMILES	A549 tox	Nrf2 inh	ELG1 DNA repair	Nrf2 ARE act
COc1cc(C2C(c3ccccc3)C(c3cc(OC)cc(=O)o3)C2c2ccccc2)oc(=O)c1 (stereo not drawn)	1%	?	.	0%
Cc1ccc(NC(=O)CSc2nnc(-c3n[nH]c4ccccc34)n2-c2ccccc2)c(C)c1	0%	?	23µM*	6%
Clc1ccc(-c2csc3ncnc(NCCN4CCOCC4)c23)cc1	0%	?	18µM*	0%
O=C(c1ccco1)N1CCN(c2nc3ccccc3c(=O)n2-c2ccccc2)CC1	.	?	21µM*	0%
Cc1ccc(-c2nc3ccccc3[nH]2)cc1NC(=O)c1ccc2c(c1)OCO2	-12%	-6%	?	0%
COc1cc(C=C2Cc3ccccc3C2=O)cc(OC)c1OC	.	.	.	7.1µM*
Cc1cccc(-c2n[nH]c(=S)n2/N=C/c2ccco2)c1	-6%	-14%	2%	20%
Cc1ccc(S(=O)(=O)/N=C2\C=C(Nc3cccc(C(=O)O)c3)C(=O)c3ccccc32)cc1	-8%	4%	23µM*	-2%
CC(=O)N1CCOc2ccc(S(=O)(=O)NCC3CCC(C(=O)Nc4ccc(C)cn4)CC3)cc21 (stereo not drawn)	3%	?	5.2µM*	0%
CCN(CC)S(=O)(=O)c1ccc(N(C)C)c(NC(=O)CSCc2c(C)noc2C)c1	?	?	21µM*	3%
Oc1ccc(COc2ccccc2Cl)c2cccnc12	-5%	18µM*	.	.
COc1ccc(NC(=O)c2cc(CC(C)C)nc3ccccc23)cc1	0%	?	23µM*	-2%
O=C(CSc1nnc(NC(=O)c2ccccc2)s1)NCc1ccco1	-3%	10%	?	4.5µM*
FC(F)(F)c1cc(-c2ccc(Cl)cc2)nc(NCc2cccnc2)n1	6%[1.84 µM]	15µM*	21µM*	3%
COc1ccc(-n2nc(C(=O)NCC(=O)Nc3cccc(Cl)c3)c3ccccc3c2=O)cc1	3%	15%	13µM*	1%
CCOC(=O)c1c(NC(=O)/C=C/C(=O)O)sc(C)c1-c1ccc(F)cc1	-5%	?	10%	?
Cc1ccccc1OCCC(=O)N1CCN(S(=O)(=O)c2ccc(Br)cc2)CC1	-9%	?	?	3%
CCOCCCNC(=O)c1cc(Sc2cccc(Cl)c2)nc2ccccc12	-2%	.	.	4%
COc1cc(-c2nc(C(=O)NC3CCN(Cc4ccccc4)CC3)cc3c2[nH]c2ccccc23)cc(OC)c1OC	-16%	-26%	?	7%
Cc1ccc(S(=O)(=O)N(C)C)cc1NC(=O)C(C)N(C)Cc1sccc1C (stereo not drawn)	-18%	13µM*	-20%	0%
COc1ccc(-c2cc(C(F)(F)F)c(C#N)c(SCC(=O)O)n2)cc1	-11%	-7%	8%	3%
Cc1ccc(S(=O)(=O)N2CCOCC2)cc1N/N=C(\C#N)c1nc2ccccc2[nH]1	1%	2%	8.2µM*	4%
COc1cc2cc(CN(Cc3cccs3)C(=S)Nc3ccccc3)c(=O)[nH]c2cc1OC	-13%	15%	8.2µM*	2%
